Results reported in the supplement of paper PMC10849652.
Targets with a hit are over-represented here; the source holds about 7,900 in all. About 0.6% of all pairs of compound and target were hits. A number with no mark means an inactive call.

compound: Nc1ccccc1NC(=O)c1ccc(CNC(=O)OCc2cccnc2)cc1 [entinostat]; assay: log2 fold change, soluble protein after heating vs DMSO (PISA); higher = thermal stabilisation; K562 cells, 10 uM, 30 min; active = over 0.2 and 3.5 SD of the protein, either way, in both replicates (recomputed)
In short: (§1)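 K562 cells at 2×10^6 cells/mL were treated with 10 μM compound for 30 min. Aliquots were heated for 3 min across 48°C-58°C, pooled, and extracted in PBS with 0.5% NP-40 at 4°C; soluble protein was the supernatant after 21,000xg for 90 min. Soluble protein was quantified by TMTpro 16plex LC-MS/MS with channel sums equalised, and reported as log2 fold change in thermal stability against DMSO controls, with values from duplicates.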

Sequence of UniProt Q99439 (Q99439 whole entry, looked up): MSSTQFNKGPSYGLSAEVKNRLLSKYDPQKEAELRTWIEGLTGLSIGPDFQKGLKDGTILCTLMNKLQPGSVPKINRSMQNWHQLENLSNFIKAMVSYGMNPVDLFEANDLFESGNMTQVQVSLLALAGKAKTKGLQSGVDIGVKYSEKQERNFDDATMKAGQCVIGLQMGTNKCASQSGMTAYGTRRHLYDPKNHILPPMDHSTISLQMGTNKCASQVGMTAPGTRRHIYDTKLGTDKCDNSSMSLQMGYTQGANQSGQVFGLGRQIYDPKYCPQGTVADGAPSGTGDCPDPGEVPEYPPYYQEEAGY
Sequence of UniProt P33240 (P33240 whole entry, looked up): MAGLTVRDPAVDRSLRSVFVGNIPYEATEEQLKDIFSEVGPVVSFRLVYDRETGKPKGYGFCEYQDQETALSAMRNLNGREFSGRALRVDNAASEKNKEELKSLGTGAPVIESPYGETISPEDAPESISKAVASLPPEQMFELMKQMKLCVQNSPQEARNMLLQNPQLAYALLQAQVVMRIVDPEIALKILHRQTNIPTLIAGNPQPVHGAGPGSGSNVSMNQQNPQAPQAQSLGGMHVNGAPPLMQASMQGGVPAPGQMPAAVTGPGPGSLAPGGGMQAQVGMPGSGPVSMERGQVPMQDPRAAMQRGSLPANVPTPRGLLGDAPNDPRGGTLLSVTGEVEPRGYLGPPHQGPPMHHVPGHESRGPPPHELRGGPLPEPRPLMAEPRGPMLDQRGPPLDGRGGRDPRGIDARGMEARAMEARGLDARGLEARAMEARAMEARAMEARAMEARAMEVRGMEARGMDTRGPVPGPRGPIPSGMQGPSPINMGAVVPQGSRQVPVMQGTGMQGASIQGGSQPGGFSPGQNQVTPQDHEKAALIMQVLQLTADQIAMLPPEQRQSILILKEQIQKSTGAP
Sequence of UniProt P46108 (P46108 whole entry, looked up): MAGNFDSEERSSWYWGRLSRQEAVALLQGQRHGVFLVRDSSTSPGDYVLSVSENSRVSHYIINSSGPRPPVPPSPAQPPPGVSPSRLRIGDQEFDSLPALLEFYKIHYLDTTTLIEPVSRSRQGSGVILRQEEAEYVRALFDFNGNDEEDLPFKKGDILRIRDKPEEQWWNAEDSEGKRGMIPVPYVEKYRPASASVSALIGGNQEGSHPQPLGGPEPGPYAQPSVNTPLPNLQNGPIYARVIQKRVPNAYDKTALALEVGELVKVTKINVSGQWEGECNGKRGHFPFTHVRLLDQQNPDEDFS
Sequence of UniProt P86791 (P86791 whole entry, looked up): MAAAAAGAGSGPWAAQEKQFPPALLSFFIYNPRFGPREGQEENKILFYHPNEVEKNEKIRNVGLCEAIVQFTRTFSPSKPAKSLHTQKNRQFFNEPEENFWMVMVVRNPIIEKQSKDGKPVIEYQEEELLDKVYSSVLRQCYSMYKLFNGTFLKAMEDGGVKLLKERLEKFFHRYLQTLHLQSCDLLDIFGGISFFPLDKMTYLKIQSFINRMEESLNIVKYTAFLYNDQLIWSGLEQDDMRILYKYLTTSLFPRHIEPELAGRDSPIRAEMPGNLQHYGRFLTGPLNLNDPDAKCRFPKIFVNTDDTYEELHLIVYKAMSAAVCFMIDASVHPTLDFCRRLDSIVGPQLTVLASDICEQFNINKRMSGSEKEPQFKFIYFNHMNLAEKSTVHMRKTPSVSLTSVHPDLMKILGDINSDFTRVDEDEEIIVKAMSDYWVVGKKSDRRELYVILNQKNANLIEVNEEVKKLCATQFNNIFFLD
Sequence of UniProt P00915 (P00915 whole entry, looked up): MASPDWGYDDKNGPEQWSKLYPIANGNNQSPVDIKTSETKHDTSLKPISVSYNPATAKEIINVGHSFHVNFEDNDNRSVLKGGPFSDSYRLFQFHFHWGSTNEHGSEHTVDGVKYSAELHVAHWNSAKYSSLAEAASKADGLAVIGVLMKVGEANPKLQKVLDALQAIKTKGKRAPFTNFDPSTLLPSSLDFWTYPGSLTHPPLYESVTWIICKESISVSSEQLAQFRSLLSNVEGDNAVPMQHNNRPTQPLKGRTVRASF
Sequence of UniProt Q96KP4 (Q96KP4 whole entry, looked up): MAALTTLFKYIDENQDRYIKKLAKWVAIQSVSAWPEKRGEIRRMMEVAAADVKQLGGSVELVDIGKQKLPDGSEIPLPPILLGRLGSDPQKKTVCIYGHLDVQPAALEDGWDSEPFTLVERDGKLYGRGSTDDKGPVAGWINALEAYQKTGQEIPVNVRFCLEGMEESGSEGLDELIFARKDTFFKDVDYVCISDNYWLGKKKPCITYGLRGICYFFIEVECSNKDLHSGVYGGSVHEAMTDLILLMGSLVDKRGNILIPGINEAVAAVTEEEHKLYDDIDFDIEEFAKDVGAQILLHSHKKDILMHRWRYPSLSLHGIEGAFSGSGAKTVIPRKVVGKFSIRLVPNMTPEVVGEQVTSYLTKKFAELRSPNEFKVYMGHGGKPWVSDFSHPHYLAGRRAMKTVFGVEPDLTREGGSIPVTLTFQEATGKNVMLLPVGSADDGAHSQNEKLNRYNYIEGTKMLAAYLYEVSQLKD
Sequence of UniProt Q9Y646 (Q9Y646 whole entry, looked up): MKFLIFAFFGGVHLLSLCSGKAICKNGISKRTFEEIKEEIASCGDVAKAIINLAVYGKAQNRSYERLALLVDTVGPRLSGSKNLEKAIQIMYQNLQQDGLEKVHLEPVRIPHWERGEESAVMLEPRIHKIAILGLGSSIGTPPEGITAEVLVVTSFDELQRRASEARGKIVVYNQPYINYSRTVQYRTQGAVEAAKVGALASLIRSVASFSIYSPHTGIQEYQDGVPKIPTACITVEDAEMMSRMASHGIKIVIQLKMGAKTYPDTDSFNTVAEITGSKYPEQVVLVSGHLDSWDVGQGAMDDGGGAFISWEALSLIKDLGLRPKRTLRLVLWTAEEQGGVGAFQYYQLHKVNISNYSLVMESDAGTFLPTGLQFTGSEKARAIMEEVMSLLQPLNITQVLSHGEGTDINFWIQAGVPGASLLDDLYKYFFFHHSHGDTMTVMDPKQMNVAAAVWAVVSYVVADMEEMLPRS
Sequence of UniProt Q12996 (Q12996 whole entry, looked up): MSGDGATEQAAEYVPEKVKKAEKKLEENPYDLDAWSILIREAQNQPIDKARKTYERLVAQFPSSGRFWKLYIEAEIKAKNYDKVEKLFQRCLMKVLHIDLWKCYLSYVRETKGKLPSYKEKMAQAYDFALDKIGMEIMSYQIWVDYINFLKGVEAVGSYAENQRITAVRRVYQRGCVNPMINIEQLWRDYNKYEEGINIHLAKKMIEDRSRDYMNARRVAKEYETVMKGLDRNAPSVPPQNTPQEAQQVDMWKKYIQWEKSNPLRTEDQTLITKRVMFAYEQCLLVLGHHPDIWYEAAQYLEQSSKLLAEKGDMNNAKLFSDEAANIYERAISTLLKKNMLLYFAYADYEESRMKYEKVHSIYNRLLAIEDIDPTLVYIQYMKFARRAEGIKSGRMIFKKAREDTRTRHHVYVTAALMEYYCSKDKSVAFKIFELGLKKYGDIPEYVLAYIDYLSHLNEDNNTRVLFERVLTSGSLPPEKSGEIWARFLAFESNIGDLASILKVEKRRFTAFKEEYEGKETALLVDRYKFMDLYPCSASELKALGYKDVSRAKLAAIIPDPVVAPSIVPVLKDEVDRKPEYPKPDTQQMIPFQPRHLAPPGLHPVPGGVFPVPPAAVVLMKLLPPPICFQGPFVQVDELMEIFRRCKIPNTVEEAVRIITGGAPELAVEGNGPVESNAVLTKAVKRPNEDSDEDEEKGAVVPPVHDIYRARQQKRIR
Sequence of UniProt Q9NZN8 (Q9NZN8 whole entry, looked up): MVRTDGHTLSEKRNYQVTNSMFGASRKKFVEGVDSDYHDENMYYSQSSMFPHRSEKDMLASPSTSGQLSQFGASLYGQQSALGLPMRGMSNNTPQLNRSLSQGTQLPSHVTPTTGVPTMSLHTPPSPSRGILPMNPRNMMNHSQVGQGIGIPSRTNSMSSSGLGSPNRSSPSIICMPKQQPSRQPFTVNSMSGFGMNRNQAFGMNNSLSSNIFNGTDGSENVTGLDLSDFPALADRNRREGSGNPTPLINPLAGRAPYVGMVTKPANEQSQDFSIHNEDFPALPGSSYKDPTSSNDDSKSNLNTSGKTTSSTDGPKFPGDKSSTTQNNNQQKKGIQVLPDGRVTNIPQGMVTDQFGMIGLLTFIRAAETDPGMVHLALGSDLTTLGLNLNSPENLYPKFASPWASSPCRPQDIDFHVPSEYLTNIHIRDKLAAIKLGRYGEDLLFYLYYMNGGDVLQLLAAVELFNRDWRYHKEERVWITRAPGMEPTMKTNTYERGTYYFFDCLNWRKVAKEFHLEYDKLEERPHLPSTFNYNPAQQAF
Sequence of UniProt P41208 (P41208 whole entry, looked up): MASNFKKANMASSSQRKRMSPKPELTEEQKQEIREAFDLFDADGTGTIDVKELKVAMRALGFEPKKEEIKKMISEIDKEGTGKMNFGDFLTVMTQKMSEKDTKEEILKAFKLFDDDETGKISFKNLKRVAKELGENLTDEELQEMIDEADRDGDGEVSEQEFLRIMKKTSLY
Sequence of UniProt P19784 (P19784 whole entry, looked up): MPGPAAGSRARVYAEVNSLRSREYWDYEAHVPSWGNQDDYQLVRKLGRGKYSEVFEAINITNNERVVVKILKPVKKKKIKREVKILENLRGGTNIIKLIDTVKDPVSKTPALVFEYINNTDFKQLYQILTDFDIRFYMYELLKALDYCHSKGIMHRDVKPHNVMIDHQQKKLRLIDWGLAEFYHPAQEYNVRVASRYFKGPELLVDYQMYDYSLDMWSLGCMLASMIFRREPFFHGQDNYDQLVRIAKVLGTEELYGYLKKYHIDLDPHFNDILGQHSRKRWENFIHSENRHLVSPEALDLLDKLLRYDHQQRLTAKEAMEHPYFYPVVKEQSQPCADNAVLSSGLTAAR
Sequence of UniProt P14854 (P14854 whole entry, looked up): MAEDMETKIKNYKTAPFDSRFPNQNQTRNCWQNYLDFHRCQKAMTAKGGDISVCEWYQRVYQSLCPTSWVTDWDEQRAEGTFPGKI
Sequence of UniProt Q9Y6H1 (Q9Y6H1 whole entry, looked up): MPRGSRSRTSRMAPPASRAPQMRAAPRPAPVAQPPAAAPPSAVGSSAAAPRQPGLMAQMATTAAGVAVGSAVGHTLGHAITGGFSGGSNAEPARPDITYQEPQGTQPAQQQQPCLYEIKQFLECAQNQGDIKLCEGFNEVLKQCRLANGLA

Target	log2 fold change
CCZ1 (UniProt P86791)	0.006
CSTF2 (UniProt P33240)	-0.028
COX6B1 (UniProt P14854)	0.085
CNDP2 (UniProt Q96KP4)	-0.015
CPQ (UniProt Q9Y646)	0.012
CA1 (UniProt P00915)	-0.011
CNN2 (UniProt Q99439)	0.08
CSNK2A2 (UniProt P19784)	-0.015
CNOT2 (UniProt Q9NZN8)	-0.023
CRK (UniProt P46108)	0.026
CETN2 (UniProt P41208)	-0.033
CPSF1 (UniProt Q10570)	-0.023
CSTF3 (UniProt Q12996)	-0.032

compound: O=C(CCCCCCC(=O)Nc1ccccc1)NO [vorinostat]; assay: as above
In short: as §1

Target	log2 fold change
CD151 (UniProt P48509)	-0.025
CBX1 (UniProt P83916)	-0.036
CHCHD2 (UniProt Q9Y6H1)	0.005
CCNK isoform 4 (UniProt O75909)	-0.021
CBR1 (UniProt P16152)	-0.041
CASP2 (UniProt P42575)	0.13
COCH (UniProt O43405)	-0.122
CTBS (UniProt Q01459)	-0.017
CDKN2AIP (UniProt Q9NXV6)	0.027
CBS (UniProt P35520)	-0.031
COMT (UniProt P21964)	-0.054
CCDC9 (UniProt Q9Y3X0)	-0.051
CHD4 isoform 2 (UniProt Q14839)	0.049
COX5A (UniProt P20674)	-0.078
CLCN3 (UniProt P51790)	-0.022
C4A (UniProt P0C0L4)	0.265
CCAR2 isoform 2 (UniProt Q8N163)	0.168
COPS4 (UniProt Q9BT78)	0.027

Target	log2 fold change
CDK16 isoform 2 (UniProt Q00536)	-0.044
COPS3 (UniProt Q9UNS2)	-0.003
C4orf33 (UniProt Q8N1A6)	-0.05
COPS8 (UniProt Q99627)	0.041
CDK5RAP3 isoform 4 (UniProt Q96JB5)	0.04
CCZ1 (UniProt P86791)	0.013
CSTF2 (UniProt P33240)	-0.08
COX6B1 (UniProt P14854)	-0.06
CNDP2 (UniProt Q96KP4)	-0.015
CPQ (UniProt Q9Y646)	-0.043
CA1 (UniProt P00915)	0.221 (active)
CNN2 (UniProt Q99439)	0.029
CSNK2A2 (UniProt P19784)	0.086
CNOT2 (UniProt Q9NZN8)	0.018
CRK (UniProt P46108)	-0.002
CETN2 (UniProt P41208)	-0.122
CPSF1 (UniProt Q10570)	0.012
CSTF3 (UniProt Q12996)	-0.032
